About 83,000 compounds went through this panel and 20% of them were active in at least one assay; those are over-represented in the sample as a whole.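 The endpoint reported here, percent growth, reads 100 for growth as untreated, 0 for no net growth and -100 for all cells dead.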 Values without a mark were called inactive. The source made the active and inactive calls. The calls were made as follows: active = growth percent below 10; inactive = the rest.

This note sets out measurements from PubChem BioAssay (NCI).

Common to all, as to test: NCI-60 one-dose screen, 48 h (100 = growth as untreated, 0 = no growth, -100 = all killed)
What all share (conditions): 10 µM unless noted

For experiment [1], the system named is NCI-H23 lung.
Experiment [2] concerns NCI-H226 lung.
Experiment [3] deals with NCI-H322M lung.
Experiment [4] deals with HOP-62 NSCLC.
Experiment [5] relates to NCI-H460 lung.
Experiment [6] concerns HOP-92 NSCLC.
Experiment [7] has as its system NCI-H522 lung.
In experiment [8] the test system is A549/ATCC NSCLC.
Experiment [9] relates to 786-0 renal.
Experiment [10] concerns COLO 205 colon.

In the case of `C[C@]12CC[C@@H]3c4ccc(O)c([N+](=O)[O-])c4CC[C@H]3[C@@H]1CCC2=O`, the growth in experiment [1] was 95.7%; in [2], 95.7%; in experiment [3] it was 99%; in [4], 104%; in experiment [5], 112%; in [6], 86.6%. Moreover, the growth in experiment [7] is 85.8%; in experiment [8] it was 102%; in experiment [9] it was 90.1%; in experiment [10], 159%.

`Oc1ccc(CCn2c(O)c(/C=C3\CN=c4ccccc4=N3)sc2=S)cc1`: the growth was 59.1% in [1]; 88.7% in experiment [2]; 78.7% in experiment [3]; 65.8% in experiment [4]; 83.3% in experiment [5]; -14.4% (active) in experiment [6]. In addition, the growth is 18.5% in experiment [7], 82.1% in experiment [8], 28.3% in experiment [9] and 103% in experiment [10].

Consider `CC(C)NC1CCC(Nc2ccnc3cc(Cl)ccc23)CC1` (stereo not given), for which the growth is 101% in experiment [1]; 83.6% in experiment [2]; 88.2% in [3]; 78.1% in experiment [4]; 101% in experiment [5]; 46.8% in experiment [6]. Also, the growth in experiment [7] is 78.5%; in [8], 91.1%; in [9], 90.4%; in [10], 69.3%.

As to `CCCCCC(=O)OCC(=O)O[C@@H]1C[C@]2(C(C)C)O[C@@]1(C)[C@@H]1CC[C@@H](C)[C@H]1[C@@H]2OC(=O)/C=C/c1ccccc1`, the growth in experiment [1] was 91.3%; in experiment [2], 86%; in experiment [3], 84.6%; in experiment [4], 91.7%; in [5], 93.3%; in experiment [6], 95.3%. Further, the growth was 55.9% in [7], 78.7% in [8], 54.4% in experiment [9] and 73.9% in [10].

Turning to `CCN(c1ccc(Cl)cc1)c1nc(-c2ccc([N+](=O)[O-])cc2)cs1`, the growth is 92% in [1]; 91.9% in experiment [2]; 86.7% in experiment [3]; 99.6% in experiment [4]; 99.6% in [5]; 83.6% in experiment [6]. Besides, the growth in [7] is 82.8%; in experiment [8], 97.6%; in experiment [9] it was 89%; in experiment [10], 113%.

As to `CCN1CCN(Cc2cn(CC(=O)Nc3ccc4c(ccn4Cc4ccccc4)c3)nn2)CC1`, the growth in experiment [1] was 104%; in experiment [2], 91.8%; in experiment [3], 98.8%; in [4], 96%; in experiment [5], 114%; in [6] it was 87.6%. The growth in [7] was 99.9%; in [8], 102%; in [9] it was 97.8%; in [10], 99.4%.

With `N#CCSc1nnc2n(Cc3ccccc3)c(=O)c3c4c(sc3n12)CCCC4`, the growth was 105% in [1]; 102% in [2]; 102% in experiment [3]; 91.9% in experiment [4]; 108% in experiment [5]; 71.3% in experiment [6]. In addition, the growth is 104% in [7], 80.4% in experiment [8], 76.3% in experiment [9] and 106% in experiment [10].

As for `O=C1c2cccc3cccc(c23)C(=O)N1N1C(=O)c2cccc3c(N4CCOCC4)ccc(c23)C1=O`, the growth in [1] is 89.1%; in experiment [2], 95.4%; in experiment [3], 94.5%; in [4] it was 87.3%; in experiment [5], 101%; in experiment [6], 85.6%. The growth in experiment [7] is 102%; in experiment [8] it was 95.5%; in experiment [9], 102%; in experiment [10], 108%.

In the case of `O=[N+]([O-])C1C(c2ccccc2)C12c1ccccc1-c1ccccc12` (stereo not given), the growth in [1] was 7.97% (active); in experiment [2], 15%; in experiment [3], 29.3%; in experiment [4] it was 34.2%; in experiment [5], -14.3% (active); in experiment [6], -3.91% (active). In addition, the growth in experiment [7] was -13.8% (active); in experiment [8], 8.59% (active); in [9] it was 4.98% (active); in [10] it was 14.9%.

For the compound `CCCCC(=O)Nc1ncc(Cc2ccc(Cl)cc2)s1`, the growth in [1] was 90.3%; in experiment [2], 82%; in [3] it was 86.8%; in [4], 68.8%; in experiment [5] it was 60.7%; in experiment [6] it was 69.7%. The growth in [7] was 50.1%; in experiment [8] it was 53.1%; in experiment [9], 80.7%; in experiment [10] it was 76.5%.

Take `COc1ccc(-c2cc(-c3ccc(Cl)cc3)c(C#N)c(=O)n2CCCCC(=O)Nc2ccccc2N)cc1`: the growth is 63.4% in experiment [1]; 55.3% in experiment [2]; 63.8% in [3]; 64.1% in experiment [4]; 37.6% in experiment [5]; -3.51% (active) in [6]. Also, the growth was 48.6% in [7], 43.8% in [8], 68.8% in experiment [9] and 20.2% in experiment [10].

As to `CC(=O)Cc1nsc(NC(=O)c2cc(-c3cc(Cl)cc(Cl)c3)oc2C)n1`, the growth was 101% in experiment [1]; 96.3% in experiment [2]; 100% in [3]; 95.9% in experiment [4]; 103% in [5]; 105% in experiment [6]. The growth in experiment [7] was 86.6%; in [8], 94.3%; in [9] it was 98%; in experiment [10], 107%.

For the compound `CCc1nc2c(=O)[nH]cnc2o1`, the growth is 107% in experiment [1]; 96.4% in experiment [2]; 97.8% in [3]; 100% in experiment [4]; 105% in experiment [5]; 72.2% in [6]. Further, the growth is 108% in [7], 99.7% in experiment [8], 110% in experiment [9] and 110% in [10].
